# 3CLpro inhibitor = SARS-CoV 3CLpro protease inhibition; P0C6X7; recombinant SARS-CoV 3CLpro, quenched FRET peptide cleavage; inhibition, % at 6 µM; hit rate 0.14% among 290,000; in the data active = inhibition above about 12%
# GDH-TPI counter-1 = inhibits GDH-TPI coupling enzymes, artifact for Mtb FBA screen; GDH-TPI coupled enzyme counterscreen, NADH absorbance; inhibition, % at 4.8 µM; hit rate 1.2% among 360,000; in the data active = inhibition above about 30%;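 also: 0% = DMSO wells and 100% = wells lacking the enzyme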
# FBA Mtb inh = Mtb fructose-bisphosphate aldolase inhibition; P9WQA3; purified M. tuberculosis FBA, fluorescence read-out; AID 588726; hit rate 2.3% among 360,000; inhibition, % at 1 µM;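 also: 0% = vehicle and 100% = reference inhibitor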
# Target sequence (P9WQA3 whole entry, looked up): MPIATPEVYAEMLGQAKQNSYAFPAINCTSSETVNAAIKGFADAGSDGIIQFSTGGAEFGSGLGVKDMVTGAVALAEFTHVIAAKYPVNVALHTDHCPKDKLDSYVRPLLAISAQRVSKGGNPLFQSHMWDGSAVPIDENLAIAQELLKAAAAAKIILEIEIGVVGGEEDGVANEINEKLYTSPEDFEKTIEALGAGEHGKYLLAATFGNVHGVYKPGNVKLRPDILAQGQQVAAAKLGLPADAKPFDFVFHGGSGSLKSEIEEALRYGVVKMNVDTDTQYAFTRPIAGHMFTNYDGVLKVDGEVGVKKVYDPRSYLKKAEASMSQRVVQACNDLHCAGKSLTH
# Vc quorum ag = inducers of Vibrio cholerae quorum light production without autoinducers; V. cholerae BH1578 lux reporter, luminescence, 6 h; activation, % at 18.7 µM; hit rate 0.16% among 350,000; in the data active = activation mostly above about 9.7%, no sharp cut-off
# PrPC TRFRET = reduces human prion protein on the cell surface; P04156; cell surface PrPC, TR-FRET read-out; inhibition, % at 13.8 µM; hit rate 0.43% among 370,000; AID 720596; in the data active = inhibition above about 24%; also: 0% = median of the test wells and 100% = reference compound wells
# Mtb FBA inh conf = Mtb FBA inhibition, confirmed | shares compounds with FBA Mtb inh | purified M. tuberculosis FBA, fluorescence read-out | hit rate 78% among 5,600 | inhibition, % at 1 µM;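 also: 0% = vehicle wells and 100% = reference inhibitor wells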
# GDH-TPI counter-2 = counter-screen for M. tuberculosis FBA inhibitors: GDH-TPI coupled enzyme inhibition. shares compounds with FBA Mtb inh. GDH-TPI coupled enzyme counterscreen, fluorescence. inhibition, % at 1 µM. hit rate 81% among 5,600; in the data active = inhibition above about 10%
# GDH-TPI dose = counter-screen for M. tuberculosis FBA inhibitors: GDH-TPI dose response; shares compounds with FBA Mtb inh; GDH-TPI coupled enzyme assay, fluorescence, artifact counterscreen; IC50, µM; hit rate 79% among 170; AID 652145; call rule not given here
# * = called active by the depositor; i = inactive; · = no result given; + = active, no number. An excerpt weighted towards active compounds, which were near 3.9% of everything screened. Rule as the data show it, unless noted: active = inhibition above about 27%; inactive = the rest.
SMILES,3CLpro inhibitor,GDH-TPI counter-1,FBA Mtb inh,Vc quorum ag,PrPC TRFRET,Mtb FBA inh conf,GDH-TPI counter-2,others
CC1(C2CC(C(F)(F)F)n3nc(C(=O)O)cc3N2)CC1 (centres undefined),1.7,-5.1,0.2,i,-2.2,·,·,
Cc1csc2ncc(C(=O)NCc3ccco3)c(=O)n12,4.5,23.7,35.5*,-0.6,0.3,124.0*,114.5*,
CCN(CC)c1cc(C)c2cc(NC(=O)CNC(C)=O)ccc2n1,2.0,9.2,49.3*,i,-5.9,101.2*,110.1*,
CN(C)CCNc1nc(-c2ccccc2F)c2sccc2n1,·,16.9,16.7,i,-0.7,·,·,
c1ccc(Nc2ccc(-n3ccnc3)nn2)cc1,0.3,5.3,69.0*,-2.6,-1.0,126.9*,139.8*,
N#CCCN1CCN(C(=S)c2ccc(-c3ccc(Cl)c(Cl)c3)o2)CC1,2.6,24.4,-2.1,i,4.7,·,·,
Cn1c2ccccc2c(=O)c2ccc(NCCc3cccs3)cc21,·,30.4,108.8*,i,12.5,4.7,-0.7,
O=P(c1ccccc1)(c1ccccc1)c1cc(S(=O)(=O)O)ccc1O,-2.1,-2.9,1.5,i,-4.6,·,·,
CNC(=S)Nc1cc2oc3ccccc3c2cc1OC,4.0,11.3,1.5,-0.5,2.2,·,·,
COc1cccc(C=Nc2ccccc2C(=O)Nc2ccccc2)c1O,5.2,3.0,29.5*,-0.4,-1.0,129.2*,107.0*,
COc1ccc(OCCn2c(C)c(/C=N/n3cnnc3)c3ccccc32)cc1,-0.5,11.9,3.5,0.4,·,·,·,
O=C(NCc1cc(Cl)cc(Cl)c1)c1ccc2nc([C@@H]3O[C@H](CO)[C@@H](O)[C@H]3O)[nH]c2c1,·,2.7,2.6,3.0,-4.7,·,·,
Cc1cc(C(=O)CSc2nncn2C)c(C)n1-c1ccccc1,-1.5,2.6,-2.2,-0.2,3.4,·,·,
Cc1cc(NS(=O)(=O)c2ccc(NC(=O)c3ccco3)cc2)nc(C)n1,4.9,6.1,-0.6,-3.0,-2.4,·,·,
CCNC(=S)Nc1cc2oc3ccccc3c2cc1OC,-6.0,6.8,31.3*,-0.4,7.5,4.2,4.8,
Cc1ccc(Nc2nc(-c3c(C)nc4ncccn34)cs2)cc1,0.7,7.1,4.9,-0.2,-11.5,·,·,
CCSc1nc2sc3c(c2c(=O)n1-c1ccccc1)CCN(C)C3,-2.3,30.2,3.1,0.7,-16.0,·,·,
N#Cc1c(N)n(-c2ccc(O)cc2)c2nc3ccccc3nc12,-5.7,1.9,0.1,i,-45.6,·,·,
C[C@H](O)[C@@H]1C(=O)N2CCc3c([nH]c4ccccc34)[C@@H]2C[C@@H]1N(C)C(=O)Nc1cccc2ccccc12,·,·,73.8*,·,1.5,26.7,24.1*,
COc1ccc2oc(-c3ccccc3)cc(=O)c2c1,·,11.8,78.8*,-0.5,-1.5,133.9*,100.1*,
CC(C)(C)C(=O)Nc1ccc(C(=O)NNC(=O)Cc2ccccc2)cc1,1.2,-2.5,-0.6,·,-3.2,·,·,
Cc1c2n(c3ccccc13)CCC2=O,2.1,5.6,28.3*,-0.6,-4.6,77.5*,68.3*,
COc1ccc2[nH]c(=O)c(CN(CC3CCCO3)C(=O)Nc3ccccc3OC)cc2c1 (centres undefined),-4.7,15.1,8.9,3.2,6.4,·,·,
COCCN1C=C(C(=O)OC)C(c2ccc3c(c2)OCO3)C(C(=O)OC)=C1,1.3,11.9,14.1,-0.2,5.1,·,·,
N#CC(C(=O)NC1CCCCC1)c1nc2ccccc2nc1N1CCN(c2ccc(F)cc2)CC1 (centres undefined),4.8,·,·,·,·,·,·,
SMILES,3CLpro inhibitor,GDH-TPI counter-1,FBA Mtb inh,Vc quorum ag,PrPC TRFRET,Mtb FBA inh conf,GDH-TPI counter-2,others
O=c1cc(-c2ccco2)oc2c1ccc1ccccc12,-0.1,20.5,49.2*,1.3,-8.6,+,+,
CCc1c(C)c(C#N)c2nc3ccccc3n2c1NCC1CCCO1 (centres undefined),-4.5,7.7,6.0,·,-7.4,·,·,
Cc1ccc(NC(=O)C2CCCN(S(=O)(=O)c3c(C)noc3C)C2)c(Br)c1 (centres undefined),7.8,8.3,2.7,-3.4,3.5,·,·,
Cn1c2ccccc2c2cc(C(=O)N3CCN(CCO)CC3)sc21,-6.3,17.8,29.0*,-0.3,-1.7,121.6*,90.1*,
COCCCNC(=O)C[C@H]1C[C@H](C(=O)N(C(C)C)C(C)C)[C@@]2(C)c3[nH]c4cc(-c5ccco5)ccc4c3CCN2C1=O,·,11.5,31.5*,-0.7,0.6,128.1*,104.4*,
Nn1c(SCC(=O)Nc2nnc(-c3ccccc3)o2)nnc1C1CC1,·,7.8,44.9*,i,-1.2,-0.6,-2.2,
Cc1ccc(CN2CCN(CC(=O)NCc3ccccc3)CC2)cc1,5.3,19.6,-1.6,-0.6,0.2,·,·,
N#Cc1c(N)n(CCOC(=O)c2cccc(Br)c2)c2nc3ccccc3nc12,3.4,5.6,44.9*,-0.3,1.9,49.7*,34.4*,
CCc1ccc(Nc2ncc3c(n2)CC(C)(C)CC3=O)cc1,2.7,17.0,34.6*,-0.4,2.1,+,172.4*,
COc1ccc(CCC(=O)NCc2cccc(C(F)(F)F)c2)cc1,-4.0,0.0,-0.4,1.1,10.3,·,·,
CN(C)C1=NCC(CSC(=N)N)S1 (centres undefined),-0.1,-0.6,68.2*,0.4,-11.5,200.0*,174.9*,
O=C(NCc1cc2ccccc2[nH]1)C1CCC(=O)N(CCCN2CCCC2=O)C1 (centres undefined),-4.1,4.8,30.0*,-0.9,2.0,62.4*,32.2*,
Cn1c(=O)c2cc(NC(=O)CCc3cccc(Cl)c3)ccc2n1Cc1cccc(C(F)(F)F)c1,·,-3.5,36.7*,i,6.3,95.6*,84.3*,
CN(C)c1nc(OCc2ccccc2)c2ncc(=O)[nH]c2n1,·,16.9,31.3*,-0.9,-8.5,10.2,-4.4,GDH-TPI dose=4.87*
COc1ccc(-c2cc3nc(NCCN4CCCC4)n(C)c(=O)c3s2)cc1OC,·,20.4,38.9*,-0.1,-21.8,96.1*,72.5*,
COc1ccccc1-n1c(SCc2cc(=O)oc3cc(O)ccc23)nc2ccccc2c1=O,1.7,7.9,72.0*,-0.2,-1.1,2.5,2.0,
O=C1CCC(C(=O)OCc2cc(=O)oc3ccc4ccccc4c23)=NN1,1.1,22.5,31.1*,i,4.6,90.9*,62.4*,
Cc1cc(=O)oc2cc(OCC(=O)NCC3CCC(C(=O)O)CC3)ccc12 (centres undefined),-4.5,-2.9,15.0,-0.6,-4.0,·,·,
O=C1N=C(N2CCN(c3ccccc3)CC2)S/C1=C/c1cccs1,0.5,25.8,33.8*,i,1.3,6.2,-7.7,
COc1ccccc1-n1c(=O)[nH]c2c(C(N)=O)nc(-c3cccnc3)nc21,·,28.2,38.9*,-0.2,1.1,4.0,3.8,
COc1cc(Cn2c(N)c(C#N)c3nc4ccccc4nc32)cc(OC)c1,6.2,17.1,109.4*,-2.1,6.6,+,172.7*,

# Assay outcomes deposited in PubChem by several laboratories.
